Data on 53 compounds can be found in ChEMBL document CHEMBL4513216, “Probing the Open Global Health Chemical Diversity Library for Multistage-Active Starting Points for Next-Generation Antimalarials” (ACS Infect Dis, 2020).

In all, about 68,000 compounds went through this assay and about 2,700 (4%) showed an effect of 50% or more. Shown is part of a subset that was picked to be rich in strong results.

This assay deals with Plasmodium berghei. Briefly: Screen against P. berghei liver stage (PbLuc), transformed with Luciferase, at 2uM. Type of assay: functional, HepG2. Conditions: tested at 2 uM.
Take `COc1ccc(OCCN(C)S(=O)(=O)c2cnn(C)c2)cc1`: the INHIBITION is listed as 83.12%.

`CC(C)(CO)CCCNC(=O)NC1(C)Cc2ccccc2C1`: the INHIBITION is 29.87%.

With `COc1cc(C(C)NCc2c[nH]nc2C)ccc1OCCO` (stereo not drawn), the INHIBITION is given as 32.26%.

With `Cc1cc(C(=O)N2CCN(c3nc4c(C(C)C)cccc4s3)CC2)on1`, the INHIBITION was 61.06%.

As to `CO[C@H]1CCN(Cc2ccccn2)[C@@H]2CN(Cc3ccco3)C[C@H]12`, the INHIBITION was 23.7%.

Consider `CC(C)N1CCc2c(CN(C)Cc3ccco3)cncc2C1`, for which the INHIBITION is 16.48%.

As for `CCc1nc2ccccc2n1C(CC)C(=O)N(C)Cc1noc(C)n1` (stereo not drawn), the INHIBITION is on record as -0.85%.

For the compound `CCCS(=O)(=O)NC(C)C(=O)NCc1ccc(N2CCCC2)nc1` (stereo not drawn), the INHIBITION is -5.15%.

As for `O=C(NCC1CC1)[C@@H]1CCO[C@@H]2CCN(Cc3ccsc3)C[C@H]21`, the INHIBITION was found to be 28.38%.

For the compound `CC(C)CC(NC(=O)c1ccn(C)c(=O)c1)c1cccs1` (stereo not drawn), the INHIBITION is 9.29%.

Take `CCC1c2ccsc2CCN1C(=O)NCc1ccc(C)nc1` (stereo not drawn): the INHIBITION came out at 11.09%.

On to `CC(C)c1cnc(CN2C(=O)CC3(CCSC3)C2=O)o1` (stereo not drawn), for which the INHIBITION was -21.1%.

In the case of `c1cncc(CN2CCCn3nnc(COCC4CC4)c3C2)c1`, the INHIBITION is on record as 34.37%.

Take `COc1cc(C2SCC(=O)Nc3n[nH]cc32)cc(OC)c1O` (stereo not drawn): the INHIBITION is recorded as -33.37%.

With `CCN(CC)C(CNC(=O)c1ccnc(N(C)C)c1)c1ccsc1` (stereo not drawn), the INHIBITION stood at 86.89%.

`CN(Cc1ccsc1)C(=O)CN1CCOC(Cn2cccn2)C1` (stereo not drawn): the INHIBITION worked out at 62.46%.

Take `O[C@H]1CCN(CC2CC2)[C@H]1Cc1ccncc1`: the INHIBITION is 55.7%.

For `N#Cc1c(Cl)nsc1NCc1cccnc1OCC(F)(F)F`, the INHIBITION was determined as 5.94%.

For the compound `CCOc1ncccc1C(=O)N1CCCC(n2nc(C)cc2C)C1` (stereo not drawn), the INHIBITION came to 58.29%.

Turning to `Cc1nc(CN2CCCC(N(C)c3ccc(C#N)cn3)C2)no1` (stereo not drawn), the INHIBITION is recorded as -14.71%.

As to `COCCN1CCCn2cnc(CNC3CCCC3)c2C1`, the INHIBITION is -24.29%.

With `Cc1ccc(CN2C[C@H]3C[C@H](C(=O)NCC4CC4)N(C)[C@H]3C2)o1`, the INHIBITION was -13.53%.

For `CN(C)C(=O)CN1C[C@H]2CC[C@@H](C1)N(Cc1c(Cl)cncc1Cl)C2`, the INHIBITION is reported as 69.67%.

Regarding `Cc1cnc(-c2nc(-c3cccc(CN4CCOCC4)c3)no2)cn1`, the INHIBITION is on record as 15.74%.

With `CCC(=O)NCc1cc(Br)ccc1OC(F)F`, the INHIBITION is on record as 43.8%.

`COCCN1C(=O)[C@]2(CC[C@@H]3CN(C(=O)NC(C)C)C[C@@H]32)N=C1C`: the INHIBITION was found to be 16.91%.

Take `COc1ncccc1CNCc1c(C)nn(C)c1N(C)C`: the INHIBITION is 11.2%.

In the case of `CC(C)c1noc(CN2CCOCC2C)n1` (stereo not drawn), the INHIBITION worked out at 27.86%.

As to `c1cnnc(N2CCCC2CNCc2cscn2)c1` (stereo not drawn), the INHIBITION was 4.19%.

Consider `Cc1cc(C(=O)N2CCCC2c2nc(O)cc(C(C)C)n2)on1` (stereo not drawn), for which the INHIBITION is 12.21%.

With `O=C(C1CC=CC1)N1C[C@@H]2CN(Cc3ccsc3)CCO[C@@H]2C1`, the INHIBITION was -10.92%.

As to `CCCn1ccc2cc(NC(=O)NCCn3cnnc3CC)ccc21`, the INHIBITION was found to be 12.58%.

`Cc1nc2n(n1)CC(NCC(=O)NCC1(c3ccccc3)CC1)CC2` (stereo not drawn): the INHIBITION worked out at 58.69%.

For the compound `COc1ccccc1CC(=O)N1CCC(NCc2cccnc2)CC1`, the INHIBITION is recorded as -135.87%.

Regarding `CCC[C@H]1CN(CCCO)C[C@@H]1NC(=O)Cn1cc(C)cn1`, the INHIBITION was determined as 3.97%.

As to `COCCCN1Cc2cccc(NC(=O)c3cc(F)ccc3F)c2C1`, the INHIBITION worked out at -9.01%.

As for `CCS(=O)(=O)N1CCC2(CC1)CC(COC)N(c1ncccn1)C2` (stereo not drawn), the INHIBITION turned out to be 28.45%.

For the compound `CN1CCS(=O)(=O)[C@@H]2CCN(C(=O)CC(C)(C)C)CC[C@@H]21`, the INHIBITION is on record as 50.17%.

Consider `CC(OCC1CC1)C(=O)Nc1cccc(C(=O)Nc2ccccn2)c1` (stereo not drawn), for which the INHIBITION was found to be -5.74%.

Regarding `CCCNC(=O)CN1CCOC(c2ccc(Br)cc2)C1` (stereo not drawn), the INHIBITION came out at 15.82%.

Take `CCc1nc(CN2CCCC(NCCn3cncn3)C2)no1` (stereo not drawn): the INHIBITION came out at 35.56%.

With `CC(Cc1c(F)cccc1F)NC(=O)CN(CC(N)=O)C(C)C` (stereo not drawn), the INHIBITION turned out to be 58.53%.

Take `CCOCC(O)CN1CCN(C(=O)c2ccncc2)CC1` (stereo not drawn): the INHIBITION came to 69.01%.

In the case of `Cc1noc(CCNS(=O)(=O)N2CCCC2c2ccc(C)o2)n1` (stereo not drawn), the INHIBITION was 20.34%.

As to `CCOc1ncccc1C(=O)N1CCCC1Cn1nc(C)cc1C` (stereo not drawn), the INHIBITION is 11.95%.

`O=C(CCN1C[C@@H]2CC[C@H]1CN(c1ncccn1)C2)NCc1ccco1`: the INHIBITION is reported as 22.27%.

Take `CCOC(=O)COC1CCN(C(C)=O)CC(=O)N(C)c2ccccc21` (stereo not drawn): the INHIBITION was found to be 19.99%.

As for `CS(=O)(=O)CC1(CNc2ccc(C#N)c(C(F)(F)F)c2)CC1`, the INHIBITION worked out at 39.25%.

On to `O=C(O)c1ccn(-c2cccc(NC(=O)c3ccccc3Cl)c2)n1`, for which the INHIBITION is 23.43%.

As to `Cc1ccccc1C1CCCN1Cc1nc2c(cnn2C)c(=O)[nH]1` (stereo not drawn), the INHIBITION is on record as -29.69%.

As to `CCCS(=O)(=O)N1CC[C@H]2O[C@@H](c3nc(C)no3)CC[C@H]21`, the INHIBITION is on record as -71.5%.

In the case of `C[C@@H]1C[C@H]2CN(C(=O)C3=CCCCC3)C[C@H]2O1`, the INHIBITION is recorded as 28.2%.

Turning to `Cc1ccnc(N2Cc3cnn(Cc4ccc(F)cc4)c3C2)n1`, the INHIBITION is listed as -38.09%.
